We go through 57 compounds from article PMC4336329 (PLoS ONE, 2015).

About 14,000 (4.5%) of roughly 310,000 compounds showed an effect of 50% or more. Effects have a minus sign here. The entries come from a sample that favours strong results as a whole.
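Note: peak tail current of the secondary pulse compared with the same well before compound.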

The target in the assay is human ether-à-go-go-related gene (hERG) potassium channel (human, UniProt Q12809). Briefly: primary screen, population patch clamp on CHO cells stably expressing hERG; higher = less effect of the substance.
Sequence of human ether-à-go-go-related gene (hERG) potassium channel (Q12809 whole entry, looked up): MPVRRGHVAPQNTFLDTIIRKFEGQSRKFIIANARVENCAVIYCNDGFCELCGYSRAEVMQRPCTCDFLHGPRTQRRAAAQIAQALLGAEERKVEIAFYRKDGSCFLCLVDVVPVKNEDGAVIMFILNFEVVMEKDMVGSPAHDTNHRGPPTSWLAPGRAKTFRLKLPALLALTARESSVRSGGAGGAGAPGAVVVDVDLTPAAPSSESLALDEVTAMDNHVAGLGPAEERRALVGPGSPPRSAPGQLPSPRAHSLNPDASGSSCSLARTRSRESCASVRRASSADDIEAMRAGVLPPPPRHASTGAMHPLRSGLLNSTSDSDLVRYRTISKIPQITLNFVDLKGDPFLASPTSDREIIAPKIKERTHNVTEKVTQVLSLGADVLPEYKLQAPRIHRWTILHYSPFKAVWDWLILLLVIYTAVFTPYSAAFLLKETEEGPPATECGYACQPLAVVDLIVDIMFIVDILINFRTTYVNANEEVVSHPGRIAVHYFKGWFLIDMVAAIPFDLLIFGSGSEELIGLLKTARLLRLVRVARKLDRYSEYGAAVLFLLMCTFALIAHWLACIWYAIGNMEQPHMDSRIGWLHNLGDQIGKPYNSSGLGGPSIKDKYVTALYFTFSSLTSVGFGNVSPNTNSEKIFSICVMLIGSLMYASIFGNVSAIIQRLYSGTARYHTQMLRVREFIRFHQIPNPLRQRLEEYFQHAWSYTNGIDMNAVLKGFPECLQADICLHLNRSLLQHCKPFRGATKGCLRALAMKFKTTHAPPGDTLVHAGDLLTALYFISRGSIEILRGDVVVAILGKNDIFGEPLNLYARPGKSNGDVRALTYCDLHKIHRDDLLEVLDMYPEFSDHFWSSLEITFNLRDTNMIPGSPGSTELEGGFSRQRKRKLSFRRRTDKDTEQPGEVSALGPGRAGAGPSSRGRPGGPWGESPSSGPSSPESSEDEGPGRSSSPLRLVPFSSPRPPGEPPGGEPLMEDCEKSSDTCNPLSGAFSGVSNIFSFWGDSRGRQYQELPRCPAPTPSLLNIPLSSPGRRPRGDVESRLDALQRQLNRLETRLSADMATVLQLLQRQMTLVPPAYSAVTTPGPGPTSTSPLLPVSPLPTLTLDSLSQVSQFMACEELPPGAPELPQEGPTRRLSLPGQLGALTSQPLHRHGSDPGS
On to `COc1ccccc1-n1cc(CN2CCN(C3CCCC3)C(CCO)C2)cn1` (stereo not drawn), for which the “hERG current change (%, negative = inhibition) at 10uM” value is on record as -15.3%. As to `Cc1ccc2c(c1)N(C(C)C(=O)NCCc1ccccc1)C(=O)CO2` (stereo not drawn), the “hERG current change (%, negative = inhibition) at 10uM” value was 7.21%.

As for `Cc1ccc(Cl)cc1N1CCN(Cc2nnnn2C2CCCCC2)CC1`, the “hERG current change (%, negative = inhibition) at 10uM” value was 7.78%. The figure for `CCn1c(CN2CCN(c3ccc(Cl)cc3)CC2)nc2ccccc21` is -55.3%; for `CC(=O)Nc1ccc(C2CN(C)CC2C(=O)c2ccc(Cl)cc2)cc1` (stereo not drawn) it is -31.8%; for `COc1ccc(/C=C/C2=NN(C)C(=O)CC2)cc1` it is 13.4%. On to `COCc1ccc(CN2CCc3c([nH]c4ccccc34)C2C(C)(C)C)o1` (stereo not drawn), for which the “hERG current change (%, negative = inhibition) at 10uM” value was 7.25%. Regarding `COc1ccc(C(=O)N2CCC(C(=O)N3CCN(Cc4ccccc4)CC3)CC2)cc1`, the “hERG current change (%, negative = inhibition) at 10uM” value was -9.58%. The figure for `Cc1ccc2nc(SCC(=O)Nc3cccc4ccccc34)nc(=O)n2c1` is -14%; for `CNC(CC(C)C)C(=O)NC1C(=O)NC(CC(N)=O)C(=O)NC2C(=O)NC3C(=O)NC(C(=O)NC(C(=O)O)c4cc(O)cc(O)c4-c4cc3ccc4O)C(O)c3ccc(c(Cl)c3)Oc3cc2cc(c3OC2OC(CO)C(O)C(O)C2OC2C[C@](C)(N)C(O)C(C)O2)Oc2ccc(cc2Cl)C1O` (stereo partly drawn) it is 9.61%. Consider `CCCc1nn(C)c2c(=O)[nH]c(-c3ccccc3OCC)nc12`, for which the “hERG current change (%, negative = inhibition) at 10uM” value is reported as 7.87%. As for `COC(=O)CSc1ncnc2c(C)csc12`, the “hERG current change (%, negative = inhibition) at 10uM” value is on record as 3.11%. The figure for `CCOCCCNC(=O)CN1C(=O)/C(=C/c2ccccc2C)Sc2ccccc21` is -8.45%; for `O=C(CN1CCOCC1)Nc1ccccc1NC(=O)C1CCN(c2ncccn2)CC1` it is 9.55%; for `Cc1ccc(-c2nn(C)c(=O)c3ccccc23)cc1S(=O)(=O)NCCN(C)C` it is 4.35%.

Regarding `Cc1ccc2c(c1)C1CN(C)CCC1N2C(=O)Nc1cccc(C(F)(F)F)c1` (stereo not drawn), the “hERG current change (%, negative = inhibition) at 10uM” value is -52.4%.

On to `O=C(Nc1ccccc1N1CCN(C(=O)c2ccccc2)CC1)c1cc(Br)ccc1Cl`, for which the “hERG current change (%, negative = inhibition) at 10uM” value is recorded as -55.6%. Turning to `COc1ccc(C(=O)c2oc3ccccc3c2NC(C)=O)cc1`, the “hERG current change (%, negative = inhibition) at 10uM” value was 0.829%.

With `[Cl-].c1ccc(-c2c[nH]c3[n+]2CCCCC3)cc1`, the “hERG current change (%, negative = inhibition) at 10uM” value is given as -2.27%.

On to `Cc1nc(N2CCN(S(=O)(=O)c3ccc(F)cc3)CC2)c2c(-c3cccs3)csc2n1`, for which the “hERG current change (%, negative = inhibition) at 10uM” value was found to be 11.6%. The figure for `CN(C1CCCC1)C1CCN(C(=O)CNC(=O)/C=C/c2ccc(F)cc2)CC1` is -62.6%.

Regarding `CCC(C)c1ccc(OCc2ccc(C(=O)OC)o2)cc1` (stereo not drawn), the “hERG current change (%, negative = inhibition) at 10uM” value is given as -12.8%. Take `CCN1CCN(CCCNC(=O)c2ccc(CS(=O)c3ccc(Br)cc3)o2)CC1` (stereo not drawn): the “hERG current change (%, negative = inhibition) at 10uM” value was 24.5%. For the compound `COc1ccccc1OCCNC(=O)C1CC(=O)N(Cc2ccccc2)C1` (stereo not drawn), the “hERG current change (%, negative = inhibition) at 10uM” value was -10.2%. In the case of `Cc1ccc(S(=O)(=O)NCCC(=O)Nc2ccc(C)c(Cl)c2)cc1C`, the “hERG current change (%, negative = inhibition) at 10uM” value is -1.46%. Regarding `Cc1cc(=O)[nH]c(/N=C(\N)Nc2cccc3ccccc23)n1`, the “hERG current change (%, negative = inhibition) at 10uM” value was 11.5%. On to `CC(=O)OCc1c(C(F)(F)F)nn(C)c1Oc1cccc(C(F)(F)F)c1`, for which the “hERG current change (%, negative = inhibition) at 10uM” value was 2.3%. On to `CNC(=O)COc1ccc(S(=O)(=O)Nc2ccccc2)cc1`, for which the “hERG current change (%, negative = inhibition) at 10uM” value is given as 14.4%. The figure for `Cc1cc([N+](=O)[O-])nn1CC(=O)Nc1ccccn1` is 5.51%; for `COc1ccc(OC)c(CN2CCC(Cc3ccccc3)CC2)c1.O=C(O)C(=O)O` it is -69.4%; for `O=C1CN(C(=O)COC(=O)C2CC(=O)N(Cc3ccco3)C2)c2ccccc2N1` (stereo not drawn) it is -7.99%. Take `O=c1ccc(-c2nc3ccccc3n2Cc2ccc(Cl)cc2)c[nH]1`: the “hERG current change (%, negative = inhibition) at 10uM” value is recorded as -76%. In the case of `CCCC(=O)Nc1c2c(nc3ccccc13)N(c1ccccc1)CC2` it was -1.55%; in that of `CC1(C)NC(=O)N(CC(O)CN(c2ccccc2)S(=O)(=O)c2ccccc2[N+](=O)[O-])C1=O` (stereo not drawn), 13.7%. The figure for `COc1ccc(C2C(C#N)=C(SC)NC3=C2C(=O)CC(C)(C)C3)cc1` (stereo not drawn) is -15.4%; for `N#Cc1ccc(Sc2ccccn2)c([N+](=O)[O-])c1` it is -61.5%. Consider `O=C(Nc1ccc(F)c(Cl)c1)c1ccc2c(=O)n3c(nc2c1)CCCCC3`, for which the “hERG current change (%, negative = inhibition) at 10uM” value stood at -36.6%. As for `CC(C)Cn1c(N)c(C(=O)COC(=O)C2CC(=O)N(c3ccc4c(c3)OCCO4)C2)c(=O)n(C)c1=O` (stereo not drawn), the “hERG current change (%, negative = inhibition) at 10uM” value is -52.6%. On to `O=C(NCC(c1cccnc1)N1CCN(c2ccccc2)CC1)Oc1ccccc1` (stereo not drawn), for which the “hERG current change (%, negative = inhibition) at 10uM” value is -19.2%. Take `COc1ccc(-c2cc3nc(C)c(CCC(=O)NCc4ccco4)c(C)n3n2)c(OC)c1`: the “hERG current change (%, negative = inhibition) at 10uM” value was -12.9%. For the compound `COCCn1nnnc1C(c1cccc(C#N)c1)N1CCCCCC1.Cl` (stereo not drawn), the “hERG current change (%, negative = inhibition) at 10uM” value is listed as -56.6%. Regarding `CN(C)CC1CCCCC1OC(=O)c1ccc(Br)cc1.Cl` (stereo not drawn), the “hERG current change (%, negative = inhibition) at 10uM” value is on record as -7.82%.

`Cl.OC(CN1CCN(Cc2ccccc2)CC1)c1ccc(F)cc1` (stereo not drawn): the “hERG current change (%, negative = inhibition) at 10uM” value is recorded as -67.9%. As to `O=C(c1cccc(C(F)(F)F)c1)C1CCCN(Cc2ccccc2O)C1` (stereo not drawn), the “hERG current change (%, negative = inhibition) at 10uM” value is -29%. With `O=C(O)CC1S/C(=N\N=C2CCCCCC2)N(c2ccccc2)C1=O` (stereo not drawn), the “hERG current change (%, negative = inhibition) at 10uM” value is on record as 9.08%. With `O=C(Nc1cccc(Cl)c1)c1ccc(NCC2CCCO2)c([N+](=O)[O-])c1` (stereo not drawn), the “hERG current change (%, negative = inhibition) at 10uM” value was -2.53%. In the case of `CN1CCN(S(=O)(=O)c2cccc(C(=O)Nc3cc(C(F)(F)F)ccc3N3CCCC3)c2)CC1` it was -1.41%; in that of `N=c1c(C(=O)NC2CCCCC2)cc2c(=O)n3ccccc3nc2n1Cc1ccco1`, -77%; in that of `Cc1ccc(S(=O)(=O)NCc2ccccc2)cc1C(=O)NC1CCCCC1`, 15.9%. For `CN(C(=O)COC(=O)CCC(=O)c1ccccc1)c1c(N)n(Cc2ccccc2)c(=O)[nH]c1=O`, the “hERG current change (%, negative = inhibition) at 10uM” value is listed as 14.1%.

Turning to `CC1Oc2ccccc2N(CC(=O)NCc2ccccc2)C1=O` (stereo not drawn), the “hERG current change (%, negative = inhibition) at 10uM” value was 6.53%. `O=C(Nc1cccc(-c2ccc(N3CCCCC3)nn2)c1)C(F)(F)F`: the “hERG current change (%, negative = inhibition) at 10uM” value is -8.5%.

For `CC(C(=O)O/N=C(\N)c1cccnc1)c1ccc([N+](=O)[O-])cc1` (stereo not drawn), the “hERG current change (%, negative = inhibition) at 10uM” value was -56.8%.

With `CC(CCc1ccccc1)NC(=O)CCC1CCCC1` (stereo not drawn), the “hERG current change (%, negative = inhibition) at 10uM” value is recorded as -24.5%. For the compound `O=C(COc1ccc2ccccc2c1)N1CCN(C(=O)c2cccnc2)CC1`, the “hERG current change (%, negative = inhibition) at 10uM” value amounted to -25%.

Turning to `Cc1onc(-c2ccccc2Cl)c1C(=O)O/N=C(\N)c1ccc([N+](=O)[O-])o1`, the “hERG current change (%, negative = inhibition) at 10uM” value stood at -43.6%. As for `COc1ccccc1CCNC(=O)C1CCC(=O)N(C2CCCCCC2)C1` (stereo not drawn), the “hERG current change (%, negative = inhibition) at 10uM” value is listed as -7.62%.
